Each structure is given as a SMILES string. Among all 330,000 compounds or so, about 10,000 (3%) were called active.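 How the source made its calls: active means inhibition of at least 50% at 8 µM in the primary screen; inactive means the rest.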 This excerpt belongs to a sample that is enriched for actives.

For this assay, the target named is Protein Mdm4 (Homo sapiens) + E3 ubiquitin-protein ligase Mdm2 (Homo sapiens) (UniProt O15151+Q00987). The experiment in a line: inhibitors of human Mdm2-MdmX association, primary screen, cell-based, luminescence, split luciferase, SaOS-2, uHTS (AID 485346). As to conditions: SaOS-2 split-luciferase Mdm2/MdmX complementation, at 8 µM, hits give high values.
Protein Mdm4 (Homo sapiens) + E3 ubiquitin-protein ligase Mdm2 (Homo sapiens), sequence (O15151 whole entry, looked up): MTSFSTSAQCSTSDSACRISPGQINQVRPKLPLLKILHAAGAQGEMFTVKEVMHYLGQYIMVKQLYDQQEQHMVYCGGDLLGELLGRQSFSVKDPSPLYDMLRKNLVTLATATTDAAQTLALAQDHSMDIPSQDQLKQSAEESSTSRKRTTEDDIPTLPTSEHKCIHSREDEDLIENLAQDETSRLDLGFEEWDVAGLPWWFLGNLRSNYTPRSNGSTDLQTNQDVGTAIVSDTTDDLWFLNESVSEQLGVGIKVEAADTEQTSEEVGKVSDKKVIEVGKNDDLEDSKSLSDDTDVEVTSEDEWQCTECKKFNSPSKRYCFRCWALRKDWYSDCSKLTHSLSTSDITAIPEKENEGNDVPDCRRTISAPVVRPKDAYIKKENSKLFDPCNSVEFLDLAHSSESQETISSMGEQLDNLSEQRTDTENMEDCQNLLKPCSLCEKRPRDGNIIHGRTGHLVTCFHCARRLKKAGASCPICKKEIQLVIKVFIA
Protein Mdm4 (Homo sapiens) + E3 ubiquitin-protein ligase Mdm2 (Homo sapiens), sequence (Q00987 whole entry, looked up): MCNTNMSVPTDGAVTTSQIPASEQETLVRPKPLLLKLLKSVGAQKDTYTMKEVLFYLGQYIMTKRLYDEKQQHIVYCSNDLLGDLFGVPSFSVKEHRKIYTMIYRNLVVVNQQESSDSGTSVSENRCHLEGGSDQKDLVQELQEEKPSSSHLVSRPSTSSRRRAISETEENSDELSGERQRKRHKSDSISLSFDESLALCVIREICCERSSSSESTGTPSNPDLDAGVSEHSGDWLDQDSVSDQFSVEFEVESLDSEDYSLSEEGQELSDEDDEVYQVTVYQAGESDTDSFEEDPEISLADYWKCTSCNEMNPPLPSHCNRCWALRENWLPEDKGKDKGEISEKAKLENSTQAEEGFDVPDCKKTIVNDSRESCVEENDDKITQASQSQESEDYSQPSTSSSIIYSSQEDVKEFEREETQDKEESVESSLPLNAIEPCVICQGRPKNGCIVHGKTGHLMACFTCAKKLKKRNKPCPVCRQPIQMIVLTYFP
Consider `O=C(Nc1ccc2c(c1)nc1n2CCCCC1)c1cc(S(=O)(=O)N2CCOCC2)ccc1Cl`, for which the inhibition is 4.51% (inactive). On to `C=CCC[C@@H](Cc1ccc(F)cc1)C(=O)OC[C@@H](C)NC(=O)[C@H](CC=C)CC(=O)N(CCO)Cc1ccccc1`, for which the inhibition was 24% (inactive). To `CCCCn1c(N)c(N(CCOC)C(=O)CSCC(=O)Nc2cccc(C)c2)c(=O)[nH]c1=O` belongs -8.54% (inactive). The value for `Cc1ccc(NC(=O)c2cc3ccccc3o2)cc1` was -218% (inactive). The value for `COc1cccc2sc3cc(NCC[C@@H]4CCCN4C)ccc3c(=O)c12` was -8.67% (inactive); that for `O=C(NCCc1ccccc1)C1CCN(S(=O)(=O)c2ccc(Br)s2)CC1` was 18.6% (inactive). For `CC(=O)c1c(C)[nH]c(C(=O)OCC(=O)Nc2c(C)n(C)n(-c3ccccc3)c2=O)c1C`, the inhibition was 11.3% (inactive). The value for `C/C(=N\N=C(N)N)c1ccc(Cl)cc1` was 52% (active); that for `Cc1ccc(Nc2cc(=O)n(C3CCCCC3)c(=O)[nH]2)cc1C` was 54.2% (active); that for `Oc1ccc(/C=N/Nc2ccc(C(F)(F)F)cn2)cc1O` was -9.44% (inactive). For the molecule `CCc1ccccc1NC(=O)[C@@H]1CCC(=O)N1C1OC(=O)c2c1ccc(OC)c2OC` (some centres undefined), the inhibition is 18.1% (inactive). As for `CC1CC(=O)Nc2ccccc2N1C(=O)COc1ccc2cc(Br)ccc2c1` (centres undefined), the inhibition is 20% (inactive). `Cc1ccc(-c2nn(-c3ccccc3)cc2/C=C2\SC(=S)N(CCCCCC(=O)O)C2=O)o1`: the inhibition was 34% (inactive).

Take `Cc1nc(N=C(N)N)nc2c(C)cccc12`: the inhibition was 75.4% (active). To `O=C(CN1CCOCC1)Nc1cccc([N+](=O)[O-])c1` belongs 14.4% (inactive); to `CC1=C(C(=O)OC2CCCCC2)C(c2cccnc2)n2ncnc2N1` (centres undefined), 18.3% (inactive). For the molecule `COc1cccc(Cn2cc(/C=N/NC(=O)c3cc(O)cc(O)c3)c3ccccc32)c1`, the inhibition was 23.5% (inactive). The value for `COc1cccc(NC(=O)N2CCC(NC(=O)C(Cc3cccc(C)c3)NC(C)=O)CC2)c1` (centres undefined) was 2.34% (inactive); that for `Cc1cc(C)cc(NC(=O)C(c2ccccc2)N2CCN(CC(=O)N3CCCC3)CC2)c1` (centres undefined) was 24% (inactive). The value for `COc1ccc(/C=C2/SC(=O)N(CCCCCC(=O)Nc3ccccc3C(=O)O)C2=S)cc1` was -4.65% (inactive). For the molecule `Cc1ccc2nc(-c3ccncc3)cc(C(=O)Nc3ccc(OC(F)F)cc3)c2c1`, the inhibition was 37.3% (inactive).

Consider `O=C(Oc1c(-c2ccco2)oc2ccccc2c1=O)c1cccnc1`, for which the inhibition is 56.6% (active).

For the molecule `CN(C(=O)c1cccc(NC(=O)Cc2cccc([N+](=O)[O-])c2)c1)C1CCCCC1`, the inhibition is 18.4% (inactive). The value for `CC(=O)C1=C(O)C(=O)N(c2ccc(Br)cc2)C1c1ccc([N+](=O)[O-])cc1` (centres undefined) was 16.7% (inactive). Take `CC(C)CCN1C(=O)c2ccc(C(=O)Nc3cccc(S(N)(=O)=O)c3)cc2C1=O`: the inhibition was 7.02% (inactive). The value for `Cc1cc(NS(=O)(=O)c2ccc(NC(=O)c3cccc(OC(F)F)c3)cc2)nc(C)n1` was -4.83% (inactive). The value for `OC(CNCCc1ccc(Cl)cc1Cl)COc1ccccc1` (centres undefined) was -3.6% (inactive). In the case of `O=C(NNc1cc(Cl)ccc1Cl)c1cccnc1Cl`, the inhibition is 9.63% (inactive).

Consider `COc1ccccc1CN(C)C(=O)C1(c2ccc(Cl)cc2)CC1`, for which the inhibition was 14.8% (inactive). In the case of `O=C(CNC(=O)c1ccccc1F)OCC(=O)c1c[nH]c2ccccc12`, the inhibition is 6.82% (inactive).

For the molecule `COc1ccc(-c2nc(-c3ccccc3)no2)c(OC)c1`, the inhibition was 58.4% (active). On to `N#Cc1ccc(Oc2cc(C(F)(F)F)nc(-c3ccccn3)n2)cc1`, for which the inhibition is 11.2% (inactive). The value for `CC[n+]1cc(C)ccc1/C=C/c1ccc(N(C)C)cc1` was 81.1% (active); that for `COc1ccccc1N(C)C(=O)c1cc(S(=O)(=O)N2CCc3ccccc32)cn1C` was 14.1% (inactive); that for `O=C(CCNC(=O)c1ccccc1)NN=Cc1ccc(Br)o1` was 5.26% (inactive). To `CC(=O)c1nc2ccccc2n1Cc1ccccc1` belongs 4.16% (inactive). To `CCOCCCNC(=O)C(NC(=O)c1ccc(=O)[nH]c1)c1ccc(Cl)cc1` (centres undefined) belongs -20.6% (inactive).

In the case of `O=C(Nc1ccncc1)Nc1ccc(F)cc1`, the inhibition is 14% (inactive). The value for `O=c1[nH]c(/C=C\c2cccc(C(F)(F)F)c2)nc(O)c1[N+](=O)[O-]` was -7.22% (inactive); that for `CC(=O)Nc1ccc(NC(=O)COC(=O)c2ccccc2C(=O)c2ccccc2)cc1` was 2.79% (inactive); that for `CCCCNC(=O)C(C)N(CCN(C)C)C(=O)CCCN1C(=O)NC(c2ccc(Cl)cc2)C(C(=O)OCc2ccccc2)=C1C` (centres undefined) was 84.8% (active). With `CC1=C(C(=O)OCc2ccccc2)C(c2ccc(C(F)(F)F)cc2)NC(=O)N1CCCCCC(=O)O` (centres undefined), the inhibition is 4.93% (inactive). As for `CN1CCN(c2ccccc2NC(=O)COc2ccc(C3CCCCC3)cc2)CC1`, the inhibition is 51.3% (active). The value for `COc1cccc(N(C(=O)C2COc3ccccc3O2)C(C(=O)NC2CCCCC2)c2ccc(O)cc2)c1` (centres undefined) was 5.54% (inactive); that for `O=C(CSc1ncn[nH]1)N/N=C/c1ccc(F)cc1` was 1.12% (inactive). To `COc1ccc(N(C(=O)c2snc(C(N)=O)c2N)C(C(=O)NC2CCCC2)c2ccco2)cc1OC` (centres undefined) belongs 22.9% (inactive); to `CC1(C(=O)OCC(=O)Nc2ncc(Cl)cc2Cl)CC1(Cl)Cl` (centres undefined), -3.51% (inactive); to `COc1ccc(N=C2SC(C(=O)Nc3ccc(F)cc3)CC(=O)N2C)cc1` (centres undefined), 15% (inactive). In the case of `COc1ccc(CCNC(=O)CN(c2ccccc2)S(C)(=O)=O)cc1OC`, the inhibition was -2.08% (inactive). For the molecule `CC1CCCN(CC(O)COCc2ccccc2)C1` (centres undefined), the inhibition is 3.39% (inactive).

With `O=c1c2c(ncn1Cc1ccccc1)nc1n2CCC1`, the inhibition is 19.7% (inactive). To `O=C(CN(c1cccc(Cl)c1)S(=O)(=O)c1ccccc1)NN=C1CCCC1` belongs -14% (inactive). With `O=S(=O)(O)Oc1c[nH]c2ccccc12`, the inhibition is 12.5% (inactive). With `Cc1cc(Nc2cc(N3CCN(C)CC3)nc(Sc3ccc(NC(=O)C4CC4)cc3)n2)n[nH]1`, the inhibition was 88.2% (active). Take `Cc1ccc(Nc2nc(CSc3nnc(-c4ccncc4)n3-c3ccccc3C)cs2)cc1`: the inhibition was 38.1% (inactive). Regarding `O=C(COc1ccccc1[N+](=O)[O-])N/N=C/c1ccc[nH]1`, the inhibition was 3.97% (inactive). Turning to `Cc1ccc(CC(=O)N(C)CC(=O)N(CC(C)C)c2c(N)n(CC(C)C)c(=O)[nH]c2=O)cc1C`, the inhibition was -20.2% (inactive). With `COc1ccc(CN2CN(C3CCCC3)CSC2=S)cc1`, the inhibition was 34.2% (inactive). For the molecule `CCN(Cc1ccncc1)C(=O)CCc1ccccc1`, the inhibition is 16.5% (inactive). On to `CCN(Cc1ccccc1)S(=O)(=O)c1cc2c3c(c1)CCN3C(=O)CC2`, for which the inhibition is -8.54% (inactive). The value for `COc1ccc(COC(=O)NC(C(=O)O)c2ccccc2)cc1` (centres undefined) was 7.43% (inactive); that for `COc1ccc(C(C[N+](=O)[O-])n2nc(C)cc2C)cc1` (centres undefined) was 69.3% (active); that for `COc1cc(C(=O)OCC(=O)NC23CC4CC(CC(C4)C2)C3)cc(OC)c1OC` was 11.3% (inactive).

In the case of `COc1ccccc1-c1sc2ccccc2c1-c1ccc(C(C)=O)cc1`, the inhibition is 7.74% (inactive).

As to `CCOC(=O)N1CCN(C(=O)CSc2nc(=O)n3cccc(C)c3n2)CC1`, the inhibition is -0.597% (inactive). To `Cc1ccc(-c2ccc(/C=C(\C#N)C(N)=S)o2)c([N+](=O)[O-])c1` belongs -46.3% (inactive). Regarding `COc1ccc(CNC(=O)CN(C(=O)c2csnn2)c2cnc3ccccc3c2)cc1`, the inhibition is 12.6% (inactive).

Take `Cc1ccc2c(c1)C1C[N+](C)(CC(=O)c3ccccc3)CCC1N2C(=O)c1ccccc1Cl` (centres undefined): the inhibition was -17.1% (inactive). For the molecule `COCC1CCN(C(=O)C2CCC(=O)N(CC3CCCCC3)C2)CC1` (centres undefined), the inhibition is -3.42% (inactive). Take `FC(F)(F)Oc1ccc(-c2cn3cccnc3n2)cc1`: the inhibition was -41.1% (inactive).

In the case of `CC1CC(C)CN(S(=O)(=O)c2cccc(C(=O)N3C(=O)c4cccc(N)c4C3=O)c2)C1` (centres undefined), the inhibition was 19.4% (inactive). To `O=C1CC(Cc2ccc(Cl)cc2)C(=O)N1c1cc(Cl)ccn1` (centres undefined) belongs -4.34% (inactive); to `Brc1ccc(CN2CC[C@H]3C=CCc4cccc(c43)C2)cc1`, 3.41% (inactive).

For the molecule `COc1ccc2c(c1)O/C(=C\c1ccccc1O)C2=O`, the inhibition is -152% (inactive). To `O=C(CCNC(=O)c1ccc(Cl)cc1)NC1CCCc2ccccc21` (centres undefined) belongs 82.7% (active); to `CCc1ccc2nc(N(CCCN(C)C)C(=O)c3ccc4c(c3)OCCO4)sc2c1`, 39.7% (inactive); to `CC(=O)NC1CCN(CC(=O)Nc2nccs2)CC1`, 10.5% (inactive). To `Cc1ccc(-n2[nH]c(C)c(/C=N/NC(=O)c3cccc([N+](=O)[O-])c3)c2=O)cc1C` belongs 72.5% (active); to `Cc1cc([N+](=O)[O-])nn1CCCC(=O)Nc1cccnc1Cl`, 21.4% (inactive); to `O=C(NC1CCc2ccccc21)C12CN(Cc3ccccc3)CC1C(c1cccc([N+](=O)[O-])c1)=NO2` (centres undefined), 0.069% (inactive). The value for `CCC1CCC2(CC1)NC(=O)N(CC(=O)Nc1ccc(OC)cc1)C2=O` (centres undefined) was 18.6% (inactive); that for `CC(=O)NC(Cc1ccccc1)C(=O)NC1CCN(c2ncccc2[N+](=O)[O-])CC1` (centres undefined) was 20.8% (inactive).

As to `Cc1ccc(C(=O)NNC(=O)c2cc3cc4ccccc4nc3s2)cc1`, the inhibition was 55.3% (active).

On to `COC(=O)c1ccc(COC(=O)c2cnc(Cl)c(Cl)c2)cc1`, for which the inhibition is 0.646% (inactive).

The record behind these values is PubChem BioAssay AID485346 (Sanford-Burnham Center for Chemical Genomics, 2010).
